Drawing on PubChem BioAssay (EPA / NIEHS), this text covers outcome for 10 compounds.

Active and inactive are the calls of the source. The calls were made as follows: active = hit-call score of the fitted dose curve at least 0.9, where 1 is the maximum; inactive = score below 0.9.

Read-out in this test: Intercellular Adhesion Molecule 1 (ICAM1), ICAM1 (gene 3383)
Nature of the test: BSK_hDFCGF_ICAM1: BioMAP Diversity Plus: hDFCGF Assay for Intercellular Adhesion Molecule 1 (ICAM1) Biomarker Activity (AID 2284287). The note with it: primary human foreskin fibroblasts. The method, then:
BSK_hDFCGF is a cell-based, multiplexed-readout assay that uses foreskin fibroblast, a human skin primary cell, with measurements taken at 24 hours after chemical dosing in a 96-well plate.BSK_hDFCGF_ICAM1 is an assay component measured in the BSK_hDFCGF assay. It measures ICAM-1 antibody related to regulation of gene expression using ELISA technology.Data from the assay component BSK_hDFCGF_ICAM1 was analyzed at the endpoint, BSK_hDFCGF_ICAM1, in the positive analysis fitting direction relative to DMSO as the negative control and baseline of activity. Using a type of binding reporter, gain or loss-of-signal activity can be used to understand protein changes. To generalize the intended target to other relatable targets, this assay endpoint is annotated to the 'cell adhesion molecules' intended target family, where the subfamily is 'Immunoglobulin CAM'.
The levels of cell surface (or secreted, indicated by the prefix "s") biomarker endpoints were measured by ELISA. Overt cytotoxicity to cells in confluent adherent cultures (all systems other than the BT system) was assessed by measuring total protein levels using sulforhodamine B (SRB) staining in parallel cultures at the time of biomarker measurements, indicated as SRB endpoints. For proliferation assays for adherent cell types, individual cell types are cultured at sub-confluence and relative cell numbers quantified by SRB staining at time points optimized for each system (48 h: 3C and CASM3C systems; 72 h: BT and HDF3CGF systems; 96 h: SAg system). SRB was performed by staining cells with 0.1% SRB after fixation with 10% TCA and reading wells at 560 nm.Viability and proliferation of PBMC (T cells) was quantified by Alamar Blue reduction for the SAg and BT systems. For PBMC viability (referred to as PBMC Cytotoxicity within the assay endpoint names), cells were plated (75,000/well in a 96-well plate) and then chemical samples added for 1 h before addition of activators, SEB and TSST-1 (20 ng/mL final concentration each). Cells were incubated for 90 h. Then, Alamar Blue (20 uL/well) (Invitrogen, Cat DAL1100) was added for 6 h, and the plates were read with a fluorescence microplate reader at 546/580 nm (excitation/emission). For PBMC proliferation, cells were plated and activated as above but incubated for only 16 h prior to addition of Alamar Blue. Plates were read after 6 h.
Regarding `FC(F)(F)C(F)(F)C(F)(F)C(F)(F)C(F)(F)C(F)(F)I`, the result was inactive.

`NCC(F)(F)C(F)(F)C(F)(F)C(F)(F)F`: the result was inactive.

As to `OCCC(F)(F)C(F)(F)C(F)(F)C(F)(F)F`, the result was inactive.

Take `FC(F)(F)COC(OCC(F)(F)F)OCC(F)(F)F`: the outcome was inactive.

In the case of `O=S(=O)(O)CCC(F)(F)C(F)(F)C(F)(F)C(F)(F)C(F)(F)C(F)(F)F`, the outcome was inactive.

Consider `FC(F)=C(F)C(F)(F)C(F)(F)C(F)(F)C(F)(F)C(F)(F)C(F)(F)F`, for which the result was inactive.

As to `O=C(Cl)C(F)(F)C(F)(F)C(F)(F)C(=O)Cl`, the result was inactive.

With `C[Si](C)(C)C(F)(F)C(F)(F)C(F)(F)F`, the result was inactive.

For the compound `OC(O)(C(F)C(O)(O)C(F)(F)F)C(F)(F)F`, the outcome was inactive.

Take `FC(F)C(F)(F)COCC1CO1` (stereo not given): the outcome was inactive.
